Data reported in PubChem BioAssay (EPA / NIEHS).
Activity calls are given as the source filed them. How the source made its calls: active means hit-call score of the fitted dose curve at least 0.9, where 1 is the maximum; inactive means score below 0.9.

How the values were obtained:
Settings in all cases: mRNA level, 48 h; actives raise or lower the signal
[1] = read-out: ABC Transporter (ABCC3), ABCC3 (gene 8714); test: LTEA_HepaRG_ABCC3: Life Technologies and Expression Analysis (LTEA) Assay for ABC Transporter (ABCC3) using HepaRG (AID 2283462)
Summary of the method: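 Transcript level by TaqMan qRT-PCR, normalised to three housekeeping genes, fitted in both directions relative to vehicle. Chemicals tested in duplicate at eight half-log concentrations up to 100 uM for 48 h on HepaRG cells (0.5% DMSO).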

[2] = read-out: ABC Transporter (ABCB11), ABCB11 (gene 8647); test: LTEA_HepaRG_ABCB11: Life Technologies and Expression Analysis (LTEA) Assay for ABC Transporter (ABCB11) using HepaRG (AID 2283463)
Summary of the method: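 ABCB11 transcript levels are read by Fluidigm TaqMan qRT-PCR after 48 h chemical treatment of human HepaRG cells. Concentrations span 100 uM downward in half-log steps with 0.5% DMSO; gain or loss is fitted against DMSO controls.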

[3] = read-out: ABC Transporter (ABCC2), ABCC2 (gene 1244); test: LTEA_HepaRG_ABCC2: Life Technologies and Expression Analysis (LTEA) Assay for ABC Transporter (ABCC2) using HepaRG (AID 2283464)
Summary of the method: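 Endpoint is ABCC2 transcript level from qRT-PCR, normalized to three housekeeping genes and fitted bidirectionally relative to DMSO. Human HepaRG cells received test chemical for 48 h at up to 100 uM (8 points, half-log steps, 0.5% DMSO), duplicate wells.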

[4] = read-out: Broad substrate specificity ATP-binding cassette transporter ABCG2 (Homo sapiens) (UniProt Q9UNQ0); test: LTEA_HepaRG_ABCG2: Life Technologies and Expression Analysis (LTEA) Assay for ABC Transporter (ABCG2) using HepaRG (AID 2283465)
Summary of the method: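 Read-out is ABCG2 mRNA induction or loss quantified by qRT-PCR after 48 h chemical treatment of human HepaRG cells, normalized to three housekeeping genes. Concentrations reached 100 uM top in half-log steps; fitting was bidirectional against 0.5% DMSO.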

[5] = read-out: Peroxisomal acyl-coenzyme A oxidase 1 (ACOX1) gene, ACOX1 (gene 51); test: LTEA_HepaRG_ACOX1: Life Technologies and Expression Analysis (LTEA) Assay for Peroxisomal acyl-coenzyme A oxidase 1 (ACOX1) gene using HepaRG (AID 2283467)
Summary of the method: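 Measured by qRT-PCR against three housekeeping genes: ACOX1 transcript change in human HepaRG cells after 48 h dosing. Concentrations ran up to 100 uM in half-log steps. Curves were fitted bidirectionally relative to 0.5% DMSO.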

[6] = read-out: Alkaline Phosphatase, Placental (ALPP) gene, ALPP (gene 250); test: LTEA_HepaRG_ALPP: Life Technologies and Expression Analysis (LTEA) Assay for Alkaline Phosphatase, Placental (ALPP) gene using HepaRG (AID 2283468)
Summary of the method: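 ALPP transcript level, measured by qRT-PCR and normalized to three housekeeping genes (ACTB, GAPDH, POLR2A), after 48 h dosing of differentiated HepaRG in serum-free induction medium. Top concentration 100 uM with half-log dilutions (8 points, 0.5% DMSO, duplicates); bidirectional fitting relative to DMSO.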

[7] = read-out: Bcl-2 (BAD) gene, BAD (gene 572); test: LTEA_HepaRG_BAD: Life Technologies and Expression Analysis (LTEA) Assay for Bcl-2 (BAD) gene using HepaRG (AID 2283469)
Summary of the method: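 BAD transcript change, measured by qRT-PCR against three housekeeping genes and fitted in both directions relative to 0.5% DMSO, after 48 h chemical treatment of human HepaRG liver cells at concentrations up to 100 uM.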

[8] = read-out: Bcl-2 (BAX) gene, BAX (gene 581); test: LTEA_HepaRG_BAX: Life Technologies and Expression Analysis (LTEA) Assay for Bcl-2 (BAX) gene using HepaRG (AID 2283470)
Summary of the method: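 Differentiated human HepaRG cells, plated 48 h then switched to serum-free induction medium, were exposed 48 h to 8 half-log concentrations up to 100 uM in 0.5% DMSO; BAX mRNA measured by qRT-PCR, normalized to ACTB, GAPDH, POLR2A.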

[9] = read-out: adenosine kinase (ADK) gene, ADK (gene 132); test: LTEA_HepaRG_ADK: Life Technologies and Expression Analysis (LTEA) Assay for adenosine kinase (ADK) gene using HepaRG (AID 2283471)
Summary of the method: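 HepaRG (human liver), 48 h chemical exposure, 8-pt half-log series, top 100 uM, 0.5% DMSO vehicle. Readout: ADK mRNA by qRT-PCR vs housekeeping genes; bidirectional curve fit relative to DMSO baseline.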

[10] = read-out: Alpha-fetoprotein (AFP) gene, AFP (gene 174); test: LTEA_HepaRG_AFP: Life Technologies and Expression Analysis (LTEA) Assay for Alpha-fetoprotein (AFP) gene using HepaRG (AID 2283472)
Summary of the method: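 Human HepaRG cells plated 48 h, then switched to serum-free induction medium and exposed in duplicate for 48 h to 8-point half-log series from 100 uM in 0.5% DMSO. AFP mRNA by qRT-PCR, normalized to ACTB, GAPDH, POLR2A; bidirectional fit versus DMSO.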

BCL2L11 (gene 10018) = test: LTEA_HepaRG_BCL2L11: Life Technologies and Expression Analysis (LTEA) Assay for Bcl-2 (BCL2L11) gene using HepaRG (AID 2283473)
Summary of the method: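 BCL2L11 transcript levels are measured by Fluidigm qRT-PCR, normalized to three housekeeping genes. HepaRG cultures were plated 48 h, then treated 48 h with test chemical (top 100 uM, half-log, 0.5% DMSO vehicle); curves were fitted bidirectionally against DMSO.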

[11] = read-out: Apolipoprotein A-V (APOA5) gene, APOA5 (gene 116519); test: LTEA_HepaRG_APOA5: Life Technologies and Expression Analysis (LTEA) Assay for Apolipoprotein A-V (APOA5) gene using HepaRG (AID 2283474)
Summary of the method: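 APOA5 transcript levels were quantified by qRT-PCR, normalized to three housekeeping genes, after 48 h chemical treatment of HepaRG cells (8 points, 100 uM maximum, half-log steps, 0.5% DMSO). Curves fitted in both directions against vehicle.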

[12] = read-out: Apoptosis regulator Bcl-2 (Homo sapiens) (UniProt P10415); test: LTEA_HepaRG_BCL2: Life Technologies and Expression Analysis (LTEA) Assay for Bcl-2 gene using HepaRG (AID 2283475)
Summary of the method: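 Differentiated HepaRG cells in serum-free induction medium were exposed for 48 h to eight half-log concentrations up to 100 uM in 0.5% DMSO, in duplicate. BCL2 mRNA was quantified by TaqMan qRT-PCR normalised to ACTB, GAPDH and POLR2A, with bidirectional fitting versus DMSO.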

[13] = read-out: Bcl-2 (BID) gene, BID (gene 637); test: LTEA_HepaRG_BID: Life Technologies and Expression Analysis (LTEA) Assay for Bcl-2 (BID) gene using HepaRG (AID 2283476)
Summary of the method: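 Differentiated HepaRG cells in serum-free induction medium were exposed in duplicate for 48 h to eight half-log concentrations up to 100 uM in 0.5% DMSO. BID mRNA was quantified by qRT-PCR, normalized to ACTB, GAPDH and POLR2A.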

[14] = read-out: Cytochrome P450 (CYP24A1), CYP24A1 (gene 1591); test: LTEA_HepaRG_CYP24A1: Life Technologies and Expression Analysis (LTEA) Assay for Cytochrome P450 (CYP24A1) using HepaRG (AID 2283478)
Summary of the method: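 mRNA of CYP24A1 quantified by TaqMan qRT-PCR (ACTB/GAPDH/POLR2A normalization) after 48 h chemical exposure of HepaRG cells, top concentration 100 uM, half-log steps, 0.5% DMSO vehicle, duplicates. Curves fitted bidirectionally against DMSO baseline.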

[15] = read-out: Cytochrome P450 (CYP1A2), CYP1A2 (gene 1544); test: LTEA_HepaRG_CYP1A2: Life Technologies and Expression Analysis (LTEA) Assay for Cytochrome P450 (CYP1A2) using HepaRG (AID 2283479)
Summary of the method: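 CYP1A2 transcript measured by TaqMan qRT-PCR against three housekeeping genes after 48-hour chemical exposure of HepaRG cells. Eight-point half-log series topping at 100 uM in 0.5% DMSO, duplicates; gain or loss fitted relative to vehicle.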

[16] = read-out: cysteine-aspartic acid protease (CASP8), CASP8 (gene 841); test: LTEA_HepaRG_CASP8: Life Technologies and Expression Analysis (LTEA) Assay for cysteine-aspartic acid protease (CASP8) using HepaRG (AID 2283480)
Summary of the method: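 HepaRG, 48 h exposure, duplicate wells; 8 conc, half-log from 100 uM, 0.5% DMSO. Serum-free induction medium. CASP8 mRNA by TaqMan qRT-PCR, norm. ACTB/GAPDH/POLR2A; gain/loss fitted vs DMSO.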

[17] = read-out: Cytochrome P450 (CYP2B6), CYP2B6 (gene 1555); test: LTEA_HepaRG_CYP2B6: Life Technologies and Expression Analysis (LTEA) Assay for Cytochrome P450 (CYP2B6) using HepaRG (AID 2283481)
Summary of the method: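 CYP2B6 transcript level quantified by qRT-PCR against three housekeeping genes, fitted bidirectionally relative to DMSO. HepaRG cultures received chemicals for 48 h, 8-point half-log series from 100 uM in 0.5% DMSO, duplicate wells, serum-free induction medium.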

[18] = read-out: Cytochrome P450 2C19 (Homo sapiens) (UniProt P33261); test: LTEA_HepaRG_CYP2C19: Life Technologies and Expression Analysis (LTEA) Assay for CYP2C19 using HepaRG (AID 2283482)
Summary of the method: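 CYP2C19 transcript levels by qRT-PCR, normalized to three housekeeping genes, in HepaRG cells after 48 h chemical exposure. Eight-point half-log series topping at 100 uM, 0.5% DMSO vehicle. Increases and decreases both fitted against DMSO.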

CYP2C8 (gene 1558) = test: LTEA_HepaRG_CYP2C8: Life Technologies and Expression Analysis (LTEA) Assay for CYP2C8 using HepaRG (AID 2283483)
Summary of the method: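 CYP2C8 mRNA induction or loss, by qRT-PCR normalized to ACTB/GAPDH/POLR2A, is read in HepaRG cells after 48 h treatment. Concentrations run from 100 uM down in half-log dilutions, with 0.5% DMSO as vehicle and baseline.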

Measured: AC50

Apoptosis regulator Bcl-2 (Homo sapiens), sequence (P10415 whole entry, looked up): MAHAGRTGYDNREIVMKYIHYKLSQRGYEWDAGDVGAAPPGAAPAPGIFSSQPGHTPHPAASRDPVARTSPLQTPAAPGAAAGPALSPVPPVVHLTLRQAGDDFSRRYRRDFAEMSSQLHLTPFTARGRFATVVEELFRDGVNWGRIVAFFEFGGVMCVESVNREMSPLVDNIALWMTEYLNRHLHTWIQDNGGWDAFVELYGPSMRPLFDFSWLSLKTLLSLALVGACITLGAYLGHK
Broad substrate specificity ATP-binding cassette transporter ABCG2 (Homo sapiens), sequence (Q9UNQ0 whole entry, looked up): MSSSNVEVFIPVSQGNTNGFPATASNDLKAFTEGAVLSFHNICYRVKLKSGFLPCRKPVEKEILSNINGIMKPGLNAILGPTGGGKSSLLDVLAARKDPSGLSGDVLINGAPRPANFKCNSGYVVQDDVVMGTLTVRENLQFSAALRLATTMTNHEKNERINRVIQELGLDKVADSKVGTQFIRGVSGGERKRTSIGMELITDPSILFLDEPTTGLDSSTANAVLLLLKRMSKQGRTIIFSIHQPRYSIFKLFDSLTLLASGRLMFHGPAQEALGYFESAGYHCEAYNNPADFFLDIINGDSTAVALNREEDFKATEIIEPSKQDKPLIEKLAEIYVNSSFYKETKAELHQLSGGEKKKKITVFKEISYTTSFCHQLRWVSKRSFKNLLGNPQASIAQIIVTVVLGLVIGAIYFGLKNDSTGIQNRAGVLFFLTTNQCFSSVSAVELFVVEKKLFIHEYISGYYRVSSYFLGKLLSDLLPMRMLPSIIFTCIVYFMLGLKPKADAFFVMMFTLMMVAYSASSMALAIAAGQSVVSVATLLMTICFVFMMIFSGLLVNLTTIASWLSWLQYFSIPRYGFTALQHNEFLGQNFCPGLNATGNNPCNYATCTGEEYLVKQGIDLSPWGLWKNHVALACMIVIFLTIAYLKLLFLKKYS
Cytochrome P450 2C19 (Homo sapiens), sequence (P33261 whole entry, looked up): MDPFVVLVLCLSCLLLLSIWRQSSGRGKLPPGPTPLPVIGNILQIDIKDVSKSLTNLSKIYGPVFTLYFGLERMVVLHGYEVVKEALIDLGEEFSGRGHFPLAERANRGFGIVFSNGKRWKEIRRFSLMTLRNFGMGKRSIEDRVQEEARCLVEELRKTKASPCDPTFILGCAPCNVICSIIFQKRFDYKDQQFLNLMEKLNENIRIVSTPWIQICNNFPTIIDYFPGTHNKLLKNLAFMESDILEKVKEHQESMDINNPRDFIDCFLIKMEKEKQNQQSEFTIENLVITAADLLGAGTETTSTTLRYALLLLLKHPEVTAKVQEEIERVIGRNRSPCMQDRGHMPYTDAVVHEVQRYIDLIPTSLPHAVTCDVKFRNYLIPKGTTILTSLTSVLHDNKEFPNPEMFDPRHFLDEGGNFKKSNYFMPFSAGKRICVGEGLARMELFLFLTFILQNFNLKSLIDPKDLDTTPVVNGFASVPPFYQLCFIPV

CCCCC=O
inactive: [1] | [2] | [3] | [4] | [5] | [6] | [7] | [8] | [9] | [10] | BCL2L11 (gene 10018) | [11] | [12] | [13] | [14] | [15] | [16] | [17] | [18] | CYP2C8 (gene 1558)

CCCCCCCCCCCCOS(=O)(=O)O
inactive: [1] | [4] | [5] | [6] | [7] | [9] | BCL2L11 (gene 10018) | [11] | [13] | [14]
active: [3] 86.2 µM | [8] 50 µM | [10] 77.7 µM | [12] 86.9 µM | [15] 71.2 µM | [17] 94.1 µM | [18] 82.1 µM

CCC(C)c1ccccc1O (stereo unspecified)
inactive: [1] | [2] | [3] | [4] | [5] | [6] | [7] | [8] | [9] | [10] | BCL2L11 (gene 10018) | [11] | [12] | [13] | [14] | [15] | [16] | [17] | [18] | CYP2C8 (gene 1558)

CC(=O)Nc1ccc(O)cc1
inactive: [1] | [2] | [3] | [4] | [5] | [6] | [7] | [8] | [9] | [10] | BCL2L11 (gene 10018) | [11] | [12] | [13] | [14] | [15] | [16] | [17] | [18] | CYP2C8 (gene 1558)

N=C(N)c1ccc(OCCCCCOc2ccc(C(=N)N)cc2)cc1
active: [1] 3.46 µM | [2] 4.37 µM | [3] 25.6 µM | [4] 2.79 µM | [5] 29 µM | [8] 6.28 µM | [9] 30.5 µM | [10] 7.45 µM | BCL2L11 (gene 10018) 3.64 µM | [11] 11.4 µM | [12] 73.6 µM | [13] 68.3 µM | [15] 5.43 µM | [16] 30.1 µM | [17] 3.74 µM | [18] 6.53 µM | CYP2C8 (gene 1558) 3.73 µM
inactive: [6] | [7] | [14]

O=C(CCCN1CCC(O)(c2ccc(Cl)cc2)CC1)c1ccc(F)cc1
active: [1] 50 µM | [2] 80.1 µM | [3] 80.7 µM | [5] 67 µM | [6] 36 µM | [8] 81.1 µM | [10] 67.8 µM | [12] 81.3 µM | [15] 82.6 µM | [17] 79.7 µM
inactive: [4] | [7] | [9] | BCL2L11 (gene 10018) | [11] | [13] | [14] | [16] | CYP2C8 (gene 1558)

CCCCc1oc2ccccc2c1C(=O)c1cc(I)c(OCCN(CC)CC)c(I)c1
active: [1] 22.4 µM | [2] 52.1 µM | [3] 68.8 µM | [4] 61 µM | [6] 22.8 µM | [8] 65.2 µM | [10] 11.9 µM | [11] 61.6 µM | [12] 59.5 µM
inactive: [5] | [7] | [9] | BCL2L11 (gene 10018) | [13] | [16]

CCCCC(CC)C(=O)O (stereo unspecified)
inactive: [1] | [2] | [3] | [4] | [5] | [6] | [7] | [8] | [9] | [10] | BCL2L11 (gene 10018) | [11] | [12] | [13] | [14] | [15] | [16] | [17] | [18] | CYP2C8 (gene 1558)
